The entries come from a sample that favours hits as a whole.
GluA2 TARP mod: modulators of AMPA receptor GluA2-stargazin complexes; O88602+P19491; HEK293 GluA2+stargazin, membrane potential dye (FDSS), glutamate EC50; hits were called plate by plate, in both directions; calls only at 30 µM; 40,000 compounds, 3.5% hits; AID 1259245;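 active = any of four per-well response measures lying three or more SD from its plate-wide compound average, in either direction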
GIRK2 activator: GIRK2 channel activators by thallium flux. 34,000 tested, under 10 active. HEK293 GIRK2/NPY4 cells, thallium flux fluorescence. activation (% efficacy), % for hits at 37.5 µM. P48051. AID 1259324;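 active = primary screen hit, no activity in plain HEK293 cells, and in GIRK2-only cells above 5% efficacy rising with concentration; inactive = the rest, including fluorescent compounds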;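 also: efficacy is normalized control-subtracted fluorescence 15 s after thallium addition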
Target sequence (P48051 whole entry, looked up): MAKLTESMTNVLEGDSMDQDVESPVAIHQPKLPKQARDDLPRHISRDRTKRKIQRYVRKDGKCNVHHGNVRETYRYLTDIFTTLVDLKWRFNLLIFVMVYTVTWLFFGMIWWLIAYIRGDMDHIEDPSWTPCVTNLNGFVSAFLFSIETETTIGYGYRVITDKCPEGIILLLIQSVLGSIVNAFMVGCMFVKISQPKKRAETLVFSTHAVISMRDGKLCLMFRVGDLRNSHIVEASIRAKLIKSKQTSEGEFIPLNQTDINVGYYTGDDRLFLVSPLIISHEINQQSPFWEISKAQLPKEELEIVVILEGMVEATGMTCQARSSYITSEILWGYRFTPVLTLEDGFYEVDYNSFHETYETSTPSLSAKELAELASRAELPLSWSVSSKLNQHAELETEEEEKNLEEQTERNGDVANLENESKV
Calls only; . = inactive; / = not tested or not shown; + = active, no number; ! = not confirmed by another sample.

SMILES | GluA2 TARP mod | GIRK2 activator
CN(c1ccsc1C(=O)Nc1ccc(F)c(F)c1)S(=O)(=O)c1ccccc1 | . | .
CN1C(=O)Cc2cc(NC(=O)NC(C)(C)C)ccc21 | . | .
CC(C)OCCCNS(=O)(=O)CCNC(=O)c1ccccc1 | . | /
Cc1ccc(S(=O)(=O)N2CCCc3ccc(NS(=O)(=O)c4ccc(F)cc4)cc32)cc1 | + | .
O=C(NCC1CCN(c2ccccn2)CC1)Nc1cccc(C(F)(F)F)c1 | . | /
O=C(CSc1ccc(F)cc1)NCc1n[nH]c(=O)c2ccccc12 | . | .
O=C(C1COCC(=O)N1Cc1ccccc1)N1CCN(c2ccc(F)cc2)CC1 (centres undefined) | . | .
COC(=O)N1CCC(CNC(=O)CCc2ccccc2)CC1 | + | .
CN1CCOc2ccc(NS(=O)(=O)c3ccccc3)cc2C1=O | + | /
COc1ccc(NC(=O)c2cccc(-n3cnc4c(sc5nc(C)cc(C)c54)c3=O)c2)c(OC)c1 | . | .
Cn1cccc(C(=O)NCC2CCN(C(=O)COc3ccccc3)CC2)c1=O | . | .
Cc1nnc(NC(=O)Cc2csc(Nc3ccccc3)n2)s1 | + | .
Cc1ccc(CCNC(=O)CCCC2=NS(=O)(=O)c3ccccc3N2)cc1 | . | /
CCC1CCCCN1S(=O)(=O)c1cc(C)c(Br)cc1C (centres undefined) | . | /
COCCn1c(=O)c2c(nc3n2CCCN3c2ccc(C)cc2)n(C)c1=O | . | /
O=c1ccc(-c2ccco2)nn1CCCNS(=O)(=O)c1ccc2c(c1)OCCO2 | . | .
O=C(NCC(O)c1ccsc1)C1CC1 (centres undefined) | . | .
COc1ccc(-n2nnnc2SC(C)C(=O)Nc2nccs2)cc1 (centres undefined) | + | /
O=C(c1ccccc1)c1ccc(OCC(O)CNc2ccc(F)cc2)cc1 (centres undefined) | + | .
COc1ccc(N2C(=O)C3N=NN(CC(=O)Nc4c(C)cc(C)cc4C)C3C2=O)cc1OC (centres undefined) | . | /
CCCNC(=O)C(=O)NCC1OCCCN1S(=O)(=O)c1ccc(OC)c(OC)c1 (centres undefined) | . | /
C=CCN1CC(c2nc3ccccc3n2Cc2ccc(C(C)(C)C)cc2)CC1=O (centres undefined) | . | /
Cc1cc(N2CCN(C(=O)COc3ncccn3)CC2)nc(N2CCCCC2)n1 | / | .
COc1cc(/C=C2\SC(=S)N(c3ccc(O)c(C(=O)O)c3)C2=O)ccc1O | . | /
COc1ccc(CCNC(=O)CC2CCCCN2S(=O)(=O)c2ccc(Cl)cc2)cc1 (centres undefined) | + | /
SMILES | GluA2 TARP mod | GIRK2 activator
COc1ccc(SCC(=O)N2CCN(c3nc4ccc(C)cc4s3)CC2)cc1 | . | /
O=C(/C=C/c1ccccc1)N1CCC2(CC1)NC(=O)N(CCOc1ccccc1)C2=O | . | .
COc1cc(OC)cc(C(=O)Oc2c(S(=O)(=O)c3ccc(C)cc3)c(C)nn2C(C)(C)C)c1 | + | /
COc1cc(OC)cc(C(=O)Nc2nnc(-c3ccc(OC)c(OC)c3)o2)c1 | + | .
CCOc1ccccc1-n1nnc(C(=O)Nc2nccs2)c1C | . | .
O=S(=O)(Nc1ccc2c(c1)N(S(=O)(=O)c1ccccc1)CCC2)c1ccc(F)cc1 | . | /
Cc1ccc2c(c1)NC(SCC(=O)NC(C)CCc1ccccc1)=NS2(=O)=O (centres undefined) | . | .
CCCCSc1ccnc2c1c(=O)n(C)c(=O)n2C | + | /
Cc1cc(C)c(S(=O)(=O)N2CCN(S(=O)(=O)N3CCCC3)CC2)c(C)c1 | . | .
O=C(Nc1nc(C(=O)N2CCc3ccccc3C2)co1)c1ccco1 | + | .
CCCc1c(C(=O)Nc2c(C)cccc2CC)nnn1-c1ccc(OC)cc1 | . | .
O=C(CC1CCCC1)Nc1cc(-c2ccco2)nn1-c1nc2c(c(=O)[nH]1)CCC2 | . | .
O=C(Nc1ccc(F)c(F)c1)c1sccc1S(=O)(=O)N1CCN(c2ccccc2)CC1 | + | .
COc1cc(OC)cc(C(=O)Nc2nnc(-c3ccc(Br)s3)o2)c1 | + | .
Cc1cccc2sc(NC(=O)c3ccno3)nc12 | . | .
Cn1c(C2CC(=O)N(CCc3ccccc3)C2)nc2ccccc21 (centres undefined) | . | /
CCOc1cc(C)c(Cl)cc1S(=O)(=O)N1CCCCC1CC (centres undefined) | + | /
Cc1cc(N(C)C)nc(NCCNC(=O)Nc2cccc(C(F)(F)F)c2)n1 | + | .
CCCCN1C(=O)CCc2cc(NC(=O)c3ccc4c(c3)OCO4)ccc21 | . | .
CN1CC(c2nc3ccccc3n2CCCc2ccccc2)CC1=O (centres undefined) | . | /
